Bioassay records deposited in PubChem BioAssay by National Center for Advancing Translational Sciences (NCATS).
In the library only some 3% were active in any assay of this set; here they are far more common.
SNCA expr inhib: SNCA gene expression inhibition; AID 1671194; HEK-293 SNCA-luciferase knock-in, luminescence, 24 h; Potency, µM (highest dose often 57.2 µM), most hits filed as inhibitors; 0.17% of 140,000 active; further: nearly all actives have a fitted effect of over 45% in size
IP6K1 inhibitor: blocks human inositol hexakisphosphate kinase 1 | IP6K1 kinase, ADP-Glo luminescence, 2 h; stronger effect = lower value | activity change, % (series mostly up to about 58 µM) | 0.81% of 140,000 active | AID 1645851; in the data active means activity change below about -25%
Target sequence (Q92551 whole entry, looked up): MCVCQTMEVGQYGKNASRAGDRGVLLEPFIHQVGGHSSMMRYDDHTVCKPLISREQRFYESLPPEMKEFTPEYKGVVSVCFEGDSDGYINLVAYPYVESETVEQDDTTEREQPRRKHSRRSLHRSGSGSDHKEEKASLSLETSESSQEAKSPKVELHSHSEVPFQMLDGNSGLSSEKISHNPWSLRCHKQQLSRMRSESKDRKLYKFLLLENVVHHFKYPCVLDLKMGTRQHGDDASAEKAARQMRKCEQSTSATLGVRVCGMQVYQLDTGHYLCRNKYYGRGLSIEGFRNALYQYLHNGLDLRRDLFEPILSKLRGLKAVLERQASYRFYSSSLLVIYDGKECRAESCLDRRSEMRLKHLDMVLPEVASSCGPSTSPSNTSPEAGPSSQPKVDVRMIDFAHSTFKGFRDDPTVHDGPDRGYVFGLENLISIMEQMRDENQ
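ADP-Glo luminescence measures ADP made by human IP6K1 during a 2 h RT reaction with ATP/IP6 (mix at 1.3 mM/130 uM); top library doses 57.5 and 19.1 uM final.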
KDM5B inhibitor: inhibitors of human KDM5B histone demethylase. Q9UGL1. KDM5B demethylase, FDH-coupled NADH fluorescence (FDH is formaldehyde dehydrogenase). Potency, µM (top dose mostly 57.7 µM), actives largely listed as inhibitors. 2.6% of 220,000 active. AID 1347165; further: nearly all actives have a fitted effect of over 70% in size
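Compound dilutions met 200 nM (final) KDM5BΔAP for 10 min at room temperature before substrate addition. The substrate mix held 12.5 µM H3K4me3 with cofactors 25 µM α-ketoglutarate and 50 µM Fe²⁺. NADH signal gain over 30 min defined activity.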
SNCA viab count: cell viability loss counter-screen; Potency, µM (series often up to 57.1 µM), hits mostly cytotoxic; HEK-293-SNCA-luc viability, GF-AFC fluorescence, 24 h; AID 1671193; 0.12% of 150,000 active; further: nearly all actives have a fitted effect of over 30% in size
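HEK-293-SNCA-luc cells (1500/well) plated 24 h, then exposed 24 h to a dilution series; GF-AFC added 30 min at 37C, fluorescence 405/540 nm; normalised to medium-only and DMSO wells, Hill fit.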
Of the large screens only hits and unclear results are named; the others gave an inactive call; ! = repeats disagree. Unless noted, the call rests on the fitted dose curve; in most records, active means well fitted curve in the direction sought with a large enough effect; inconclusive means small, poorly fitted or top-dose-only effect, or another doubt; inactive means no such curve, though single readings can be large; an effect the other way counts as inactive or inconclusive.

c1cc(OCc2ccc3c(c2)OCCO3)ccc1CNCC1CCCO1 (stereo not drawn)	none (no result: SNCA expr inhib, IP6K1 inhibitor, SNCA viab count)
CN1CCC2(C1)CN(CC1CCOCC1)c1ccc(C(=O)NCc3ccccc3)cc12 (stereo not drawn)	KDM5B inhibitor 39.8µM
COCCN1C(=O)c2ccccc2C(C(=O)NCCc2ccc(F)cc2)C12CCCC2 (stereo not drawn)	KDM5B inhibitor 28µM
COc1cccc(-c2cc3c(=O)n(CCNC(=O)c4ccc(C)cc4)ccn3n2)c1	KDM5B inhibitor 18µM
COc1ccc(S(=O)(=O)NCCNc2cc(C)nc3ccnn23)cc1	KDM5B inhibitor 28µM
COc1ccc(Cc2nc3nccc(-c4cccnc4)n3n2)cc1	none
O=C(COc1ccccc1)N1CCC(N2CC3CC(C2)[C@H]2CCCC(=O)N2C3)CC1 (stereo partly drawn)	KDM5B inhibitor 22.4µM
COc1cc(F)ccc1-c1ccnc2ncnn12	KDM5B inhibitor 25µM
COc1ccccc1-c1cccc(CN2CCC(N[S+](=O)([O-])c3c(C)noc3C)CC2)c1	none (no result: KDM5B inhibitor)
COc1cc(-c2cc(C)c3cccc(OC)c3n2)cc2c1OCCN(C(=O)CCN)C2	KDM5B inhibitor 28µM
CN1CCC2(C1)CN(CC1CC1)c1ccc(C(=O)NC3COC3)cc12 (stereo not drawn)	KDM5B inhibitor 35.5µM
CCN1CCN(CC(=O)N2CCNC(=O)C2CC(=O)Nc2ccc(F)cc2)CC1 (stereo not drawn)	none (no result: SNCA expr inhib, IP6K1 inhibitor, SNCA viab count)
CN1C(=O)C(NC(=O)C(=O)NCCc2c[nH]c3ccc(Cl)cc23)c2ccccc21 (stereo not drawn)	none (no result: SNCA expr inhib, IP6K1 inhibitor, SNCA viab count)
O=C(c1ccccc1)N1CCC2(C1)C(=O)Nc1ccccc12 (stereo not drawn)	none
OCCC1CN(c2cc(C(F)(F)F)ccn2)CCN1CC1CCCCC1 (stereo not drawn)	KDM5B inhibitor 22µM
CCc1cccc2c(C(CC(=O)NCc3ccco3)c3ccc(C)cc3)c[nH]c12 (stereo not drawn)	KDM5B inhibitor 28µM
CCNc1ncc(C(=O)N[C@H](C2CCNCC2)C2CC(O)C2)cn1 (stereo partly drawn)	KDM5B inhibitor 28.2µM
O=C(NCc1ccccn1)C1CCN(Cc2cc3n(n2)CCCNC3)CC1	none
CCc1nn2c(=O)cc(COC(=O)c3ccccc3NC(=O)c3ccccc3F)nc2s1	none (no result: SNCA expr inhib, IP6K1 inhibitor, SNCA viab count)
O=C(CCS(=O)(=O)c1nc(-c2cccs2)cc(C(F)(F)F)n1)Nc1ccc(OC(F)(F)F)cc1	IP6K1 inhibitor -58
COc1ccc(F)cc1Nc1cnc2ccc(N(C)Cc3cccnc3)nn12	SNCA expr inhib inconclusive, KDM5B inhibitor 32µM, SNCA viab count inconclusive
COc1ccc(-c2cc3nc4c(c(=O)n3[nH]2)CN(C(=O)CCc2ccccc2)CC4)cc1	KDM5B inhibitor 5.62µM
COc1ccc(O)c(C(=O)c2cc(C#N)c(=O)n(-c3cc(C)c(Cl)cc3OC)c2)c1	none (no result: SNCA expr inhib, IP6K1 inhibitor, SNCA viab count)
CN(C)C(=O)CNC(=O)c1cccc(-c2ccc(C(F)(F)F)cc2)c1	SNCA expr inhib inconclusive (no result: KDM5B inhibitor)
CC1(COc2ccc3[nH]ccc3c2)COc2ccc(C(=O)N3CC(O)C3)cc2N1 (stereo not drawn)	SNCA expr inhib inconclusive, KDM5B inhibitor 35µM
COc1ccc(C(=O)N[C@@H]2CN(Cc3cccnc3)C[C@H]2CN(C)C)c(OC)c1	KDM5B inhibitor inconclusive
COc1ccccc1-c1cc2[nH]ccc2c(C(=O)NCc2c(C)cc(C)[nH]c2=O)n1	none
CC(C)Oc1cccc2c1c(NC(=O)C1CCCO1)nn2Cc1ccccc1 (stereo not drawn)	none
COc1ccccc1-c1cc2c(ccn2C)c(C(=O)NCc2c(C)cc(C)[nH]c2=O)n1	KDM5B inhibitor 35µM
CCCCc1ccc(C(=O)COC(=O)c2cc(S(C)(=O)=O)ccc2C)cc1	none (no result: SNCA expr inhib, IP6K1 inhibitor, SNCA viab count)
CCC(CC)CN(CC(=O)NC(N)=O)CC(=O)OC	none (no result: SNCA expr inhib, IP6K1 inhibitor, SNCA viab count)
COCC(=O)N1CCc2nc(-c3ccccc3)nc(-c3ccc(OC)cc3)c2C1	KDM5B inhibitor 22µM
O=C(CN1C(=O)CNC1=O)N[C@H](c1ccc2c(c1)CCO2)C1CC(O)C1 (stereo partly drawn)	none
COCCOc1ccc(C(=O)N[C@@H]2CN(C(=O)Nc3ccccc3C(=O)OC)CCC[C@H]2O)cc1	none
COc1ncccc1-c1cnc2[nH]cc(CC(=O)Nc3ccncc3)c2c1	KDM5B inhibitor 40µM
CCOC(=O)Cc1cc(=O)n2[nH]c(NCc3ccc(OC)cc3)nc2n1	none (no result: SNCA expr inhib, IP6K1 inhibitor, SNCA viab count)
COCCN1C(=O)c2ccccc2C(C(=O)NCc2ccccc2OC)C12CCCC2 (stereo not drawn)	KDM5B inhibitor 18µM
Cc1cccc(C(=O)Nc2ccc(NC(=S)NC(=O)c3ccc(Cl)cc3)cc2)c1	none (no result: SNCA expr inhib, IP6K1 inhibitor, SNCA viab count)
Cc1cccc(-c2[nH]ncc2CNC(=O)c2cccc(N(C)C)c2)c1	KDM5B inhibitor 28.2µM
COCCNC(=O)c1ccc2c(c1)OCCN(c1ccccc1)C2	none
CC(C)CNc1nccc(C2(c3ccccc3Cl)CCNCC2)n1	KDM5B inhibitor 22µM
NC(=O)c1cc(-c2cc(NCc3cccnc3)nc3[nH]ccc23)ccc1F	KDM5B inhibitor 25µM
Cc1noc(-c2cccn3c(CNC(=O)c4cccc(N(C)C)c4)nnc23)n1	KDM5B inhibitor inconclusive
CC1(CCCCc2ccccc2)COc2ccc(C(=O)NCc3cnccn3)cc2N1 (stereo not drawn)	none
CC1(C)O[C@H]2[C@@H](O1)[C@@H](C(=O)O)O[C@@H]1OC(C)(C)O[C@@H]12	none (no result: SNCA expr inhib, IP6K1 inhibitor, SNCA viab count)
O=C(CSc1nc(=O)n(Cc2cccnc2)c2c1CCC2)N1CCCCC1	none (no result: SNCA expr inhib, IP6K1 inhibitor, SNCA viab count)
Cc1nn(CCO)c(C)c1NC(=O)CCc1cc2n(n1)CCCNC2	KDM5B inhibitor inconclusive
Cc1noc(-c2ccn3c(CNC(=O)c4ccncc4)nnc3c2)n1	none
COc1cccc(-c2cc3c(=O)n(CCNC(=O)c4ccc(OC)c(F)c4)ccn3n2)c1	KDM5B inhibitor 20µM
CN(CC(=O)NC(=O)NCc1ccccc1)CC(=O)Nc1ccc(Cl)cc1	none (no result: SNCA expr inhib, IP6K1 inhibitor, SNCA viab count)
COc1cccc(-c2cc(C(=O)NCc3cccnc3)c3cnn(C)c3n2)c1	none (no result: SNCA expr inhib, KDM5B inhibitor, SNCA viab count)
COc1ccc(-c2nc(C)nc3c2CN(C(=O)Nc2ccc(Cl)cc2)CC3)cc1	none (no result: KDM5B inhibitor)
Cc1noc(-c2nc(-c3ccc4c(c3)OCO4)no2)n1	KDM5B inhibitor inconclusive
COc1cccc(-c2cc3c(=O)n(CCNC(=O)c4ccccn4)ccn3n2)c1	KDM5B inhibitor 32µM
CC(C)c1nc2nccc(-c3cccs3)n2n1	KDM5B inhibitor 25.1µM
Cc1ccc2[nH]c(=O)c(CCC(=O)N(C)Cc3cn(C)nc3C)cc2c1	KDM5B inhibitor 31.6µM
COCCNC(=O)c1ccc2c(c1)N(C)C(CC(=O)NCc1ccccn1)CO2 (stereo not drawn)	SNCA expr inhib inconclusive, KDM5B inhibitor 28µM
CN1CCC2(C1)CN(CC1CCOCC1)c1ccc(C(=O)Nc3ccccc3)cc12 (stereo not drawn)	SNCA expr inhib inconclusive, KDM5B inhibitor inconclusive
